Screening results (PubChem)
In the library only some 4.6% were active in any assay of this set; here they are far more common.
tim10-1 inh: growth inhibitors of tim10-1 mutant yeast, primary screen, luminescence, uHTS; S. cerevisiae tim10-1 ts strain growth, BacTiter-Glo, 24 h; inhibition, % at 20 µM; hit rate 2.2% among 330,000;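 active = inhibition of at least 40%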;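 note: mutant grown at 25 °C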
V-ATPase pHluor: regulators of yeast V-ATPase proton pumping, primary screen, pHLuorin cytosolic pH fluorescence | hit rate 0.37% among 350,000 | response, % at 10 µM | S. cerevisiae; in the data active = response mostly above about 7.3%, no sharp cut-off; inactive = mostly below about 5.4%; note: actives read high
TIM10 inh: growth inhibitors of isogenic TIM10 control yeast, primary screen, counter-screen for tim10-1 yeast inhibitor project, luminescence, uHTS. hit rate 1.4% among 330,000. inhibition, % at 10 µM. S. cerevisiae TIM10 strain growth, BacTiter-Glo luminescence, 24 h;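 active = inhibition of 40% or more at the single tested concentration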;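 note: wild-type TIM10 isogenic control strain grown at permissive 25 °C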
PfHsp90 set2: growth inhibition of PfHsp90-expressing yeast, primary screen, antimalarial PfHsp90 inhibitor project, S. cerevisiae, BacTiter-Glo luminescence, single point, set 2; inhibition, % at 9.4 µM; BacTiter-Glo ATP, 48 h; yeast lacking PDR1 and PDR3 efflux regulators; hit rate 0.32% among 310,000;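 active = every replicate shows inhibition above about 80%, whatever the replicate mean, limit read from the data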
SKKanGAS inh: S. pyogenes SKKanGAS growth inhibitors in kanamycin, primary screen, streptokinase expression inhibitor project, SKKanGAS strain, BacTiter-Glo luminescence | AID 1662, 2009 | inhibition, % at 7.5 µM | hit rate 1.3% among 300,000 | 6 h;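 active = mean replicate score, as percent of positive control median, at least 50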;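 note: strain carries kanamycin resistance gene driven by streptokinase promoter and grows in 40 µg/ml kanamycin; loss of luminescence reflects streptokinase promoter inhibition or plain growth inhibition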
tim23-1 inh: growth inhibitors of tim23-1 mutant yeast, primary screen, luminescence, uHTS. AID 463212, 2010. hit rate 1.3% among 330,000. S. cerevisiae tim23-1 growth, BacTiter-Glo luminescence, 24 h. inhibition, % at 20 µM;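 active = growth inhibition of the mutant yeast at or above 50%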;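 note: temperature-sensitive mutant grown at 25 °C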
tim10-1 conf: growth inhibitors of tim10-1 mutant yeast, confirmation, single concentration, luminescence, S. cerevisiae. shares compounds with tim10-1 inh. S. cerevisiae tim10-1 ts strain growth, BacTiter-Glo, 24 h. inhibition, % at 20 µM. hit rate 56% among 7,400. AID 463213, 2010;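 active = inhibition of yeast growth at or above a set limit in either of two repeat tests at 20 µM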;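 note: tim10-1 mutant grown at permissive 25 °C to find synthetic lethal compounds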
A number is an active result; 0 = inactive; - = not tested or not shown.

SMILES | tim10-1 inh | V-ATPase pHluor | TIM10 inh | PfHsp90 set2 | SKKanGAS inh | tim23-1 inh | tim10-1 conf
O=C(CSc1ccccc1C(=O)NCc1ccccc1)NC12CC3CC(CC(C3)C1)C2 | 40 | 0 | 0 | 0 | 0 | 0 | 32
COCCNCC(=O)Nc1nc(C)cs1 | - | 0 | - | 0 | - | - | -
NC(=O)c1ccc(NC(=O)CCN=C2NS(=O)(=O)c3ccccc32)cc1 | 0 | 0 | 0 | 0 | 0 | 0 | -
COc1ccc(N2CCN(C(c3ccccc3OC)c3nnnn3Cc3ccco3)CC2)cc1 (stereo not drawn) | 40.4 | 0 | 0 | 0 | 0 | 0 | 0
O=C(c1ccc(F)cc1)N1CCC(C(=O)N2CCN(S(=O)(=O)c3cccc(Cl)c3)CC2)CC1 | 0 | 0 | 0 | 0 | 0 | 0 | -
O/N=C/c1ccc(OCc2ccccc2F)c(Cl)c1 | 41 | 0 | 0 | 0 | 0 | 0 | 0
COc1ccccc1NC=C1C(=O)OC2(CCCCC2)OC1=O | 40.4 | 0 | 0 | - | 0 | 0 | 0
Cc1ccc2c(CC(=O)O)coc2c1 | 0 | 0 | 0 | 0 | 0 | 0 | -
Cc1ccc(-n2nc3c4c(cccc4c2=O)-c2ccccc2-3)cc1 | 41.6 | 0 | 0 | - | 0 | 0 | 0
O=C(c1cc(-c2ccncc2)nc2ccccc12)N1CCN(c2ccccc2O)CC1 | 0 | 0 | 0 | 0 | 0 | 0 | -
COc1ccc(-n2c(C)cc(C(=O)CSc3nnc(-c4ccoc4C)n3C)c2C)cc1 | 40 | 0 | 0 | 0 | 0 | 0 | 0
Cc1cc(OCc2nc(-c3ccncc3)no2)cc(C)c1Cl | 0 | 0 | 0 | 0 | 0 | 0 | -
O=c1[nH][nH]c(-c2ccccc2)c1C=Nc1ccc(C(F)(F)F)cc1 | 0 | 0 | 0 | - | 0 | 0 | -
COc1ccccc1NC(=O)c1ccc(COc2ccccc2Br)o1 | 0 | 0 | 0 | 0 | 0 | 0 | -
O=C(CS(=O)(=O)c1ccccc1)c1cc2ccccc2oc1=O | 42.4 | 0 | 0 | 0 | 0 | 0 | 0
CCCCCCCCn1c(=O)c(C(=O)OCC)c(O)c2ccccc21 | 0 | 0 | 0 | - | 0 | 0 | -
Cc1ccc(OC(=O)C2CSC3(C)CCC(=O)N23)c(Br)c1 (stereo not drawn) | 49 | 0 | 0 | 0 | 0 | 0 | 0
CCN(CC)C(=S)NC(=O)c1ccc(OC)c(Br)c1 | 44 | 0 | 0 | 0 | 0 | 0 | 0
Cc1occc1-c1nnc(SCC(=O)Nc2nc3ccccc3s2)o1 | 0 | 0 | 0 | 0 | 0 | 0 | -
O=C(CCCOc1ccccc1)NC(=S)Nc1ccccc1 | 0 | 0 | 0 | 0 | 0 | 0 | -
COC(=O)c1cccc(NC(=O)c2cc3sccc3n2C)c1 | 43.6 | 0 | 0 | 0 | 0 | 0 | 0
O=C(O)Cc1coc2ccc3ccccc3c12 | 44 | 0 | 0 | - | 0 | 0 | 48
CCCc1ccc2oc(C(=O)N3CCN(C4CCS(=O)(=O)C4)CC3)c(C)c2c1 (stereo not drawn) | 0 | 0 | 0 | 0 | 0 | 0 | -
O=[N+]([O-])c1c(NCCCO)cc(Sc2nc3ccccc3s2)c2nonc12 | 85 | 0 | 0 | - | 78 | 0 | 85
COc1ccc(NC(=O)c2ccc(Cl)c(S(=O)(=O)N3CCc4ccccc4C3)c2)cn1 | 47 | 0 | 0 | 0 | 0 | 0 | 0
SMILES | tim10-1 inh | V-ATPase pHluor | TIM10 inh | PfHsp90 set2 | SKKanGAS inh | tim23-1 inh | tim10-1 conf
Cc1ccnc(NC(=O)C23CC4CC(CC(C4)C2)C3)c1 | 48.9 | 0 | 0 | 0 | 0 | 0 | 33.9
CS(=O)(=O)N1CCN(c2ccccc2NC(=O)c2ccc(-c3ccc(Cl)cc3Cl)o2)CC1 | 0 | 0 | 0 | 0 | 0 | 0 | -
CC(C)(C)[C@H]1CCC(=O)N([C@H](CN=[N+]=[N-])Cc2ccccc2)CC1 | 41 | 0 | 0 | 0 | 0 | 0 | 0
COc1ccc(N/C(C)=C/C(=S)Nc2ccccc2)cc1 | 41 | 0 | 0 | 0 | 0 | 0 | 0
CCc1ccc([C@@H]2CC=C(C(=O)O)[C@H](c3ccccc3F)N2S(=O)(=O)c2ccc(C)cc2)cc1 | 41 | 0 | 0 | 0 | - | 0 | 0
CCNc1nc(SCCOc2ccc(C)cc2)nc(N(C)C)n1 | 0 | 0 | 0 | 0 | 0 | 0 | -
COc1ccccc1-c1cc2ccccc2[nH]1 | 51 | 0 | 0 | 0 | 0 | 0 | 33
CCCCC[n+]1cccc2c3ccccc3ccc21 | 0 | 0 | 0 | 0 | 0 | 0 | -
O=C(c1cc(-c2cccnc2)nc2ccc(Br)cc12)N1CCN(c2ncccn2)CC1 | 45.5 | 0 | 0 | 0 | 0 | 0 | 0
NC(=O)N/N=C/c1coc2ccc3ccccc3c2c1=O | 0 | 0 | 0 | 0 | 0 | 0 | -
c1ccc(Cn2nnc3c(N4CCC5(CC4)OCCO5)ncnc32)cc1 | 42 | 0 | 0 | 0 | 0 | 0 | 0
CC(C)Cn1c(=S)[nH]c2ccccc2c1=O | 0 | 0 | 0 | 0 | 0 | 0 | -
Cc1ccc(C(=O)Nc2nc(C)c(C(=O)Nc3ccc4c(c3)CCC4)s2)cc1 | 0 | 0 | 0 | 0 | 0 | 0 | -
CC(NC(=O)c1ccccc1)C(=O)NNC(=O)c1ccccc1Cl (stereo not drawn) | 0 | 0 | 0 | 0 | - | 0 | -
CCOC(=O)CSc1nc(N)c(C#N)c(-c2ccc(OCC)cc2)c1C#N | 0 | 0 | 0 | 0 | 0 | 0 | -
Cc1cc(Nc2ccccc2)nn1C(=O)c1ccc(Br)cc1 | 52.6 | 0 | 0 | 0 | 50.3 | 0 | 0
O=C1NC(=O)C2(CCCc3c([N+](=O)[O-])cccc32)N1 (stereo not drawn) | - | 0 | - | - | - | - | -
CCCOC(=O)c1ccc(NC(=O)c2ccccc2OC)cc1 | 0 | 0 | 0 | 0 | 0 | 0 | -
CNc1ccc(Br)cc(C(=O)/C=C/c2cccc(Cl)c2Cl)c1=O | - | 0 | - | 0 | - | - | -
COc1ccc(C(=S)N2CCCCCC2)cc1 | 40 | 0 | 0 | - | 0 | 0 | 0
CSc1oc(-c2ccco2)nc1S(=O)(=O)c1ccccc1 | 0 | 0 | 0 | 0 | 0 | 0 | -
O=C(Nc1sc2c(c1C(=O)c1ccccc1)CCCC2)c1cccnc1 | 0 | 0 | 0 | 0 | 0 | 0 | -
O=C(NCC(c1ccco1)N1CCN(c2ccccc2)CC1)OCc1ccccc1 (stereo not drawn) | 41 | 0 | 0 | 0 | 0 | 0 | 0
C=CCOC(=O)C1=C[C@H](c2ccc3c(c2)OCO3)C[C@H](OCCCCO)O1 | 0 | 0 | 0 | 0 | 0 | 0 | -
NC(=O)c1ncn([C@@H]2O[C@H](CNCc3cccc(OC4CCCC4)c3)[C@@H](O)[C@H]2O)n1 | - | 0 | - | 0 | - | - | -
